Screens deposited in PubChem by National Center for Advancing Translational Sciences (NCATS).
Vaccinia Venus: qHTS for Stage-Specific Inhibitors of Vaccinia Orthopoxvirus: Venus Reporter Primary qHTS. Vaccinia virus Venus reporter expression, fluorescence. Potency, µM (series often up to 36.5 µM), actives largely listed as inhibitors. 330,000 compounds, 0.46% hits. AID 720580, 2013; calls by dose curve; tested in A549 cells; note: nearly all actives have a fitted effect of over 30% in size
Vaccinia mCherry: qHTS for Stage-Specific Inhibitors of Vaccinia Orthopoxvirus: mCherry Reporter Primary qHTS; Vaccinia virus mCherry reporter infection, fluorescence; Potency, µM (top dose mostly 36.5 µM), hits mostly inhibitors; 310,000 compounds, 0.63% hits; AID 720579, 2013; calls by dose curve; tested in A549 cells; note: nearly all actives have a fitted effect of over 35% in size
HCV inhibitor: qHTS Assay for Inhibitors of Hepatitis C Virus (HCV) | Huh7.5.1 HCVcc-Cre infection, luciferase reporter, 44 h | Potency, µM (top dose mostly 41.8 µM), actives largely listed as inhibitors | 340,000 compounds, 3.4% hits | AID 651820, 2012
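A cell-based infection assay in which seeded cells (1,000 per well) receive test compound after 4 h, are inoculated with HCVcc-Cre at approximately 0.5 moi, and are incubated 44 h before luminescence detection.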
Sm TGR block: qHTS Assay for the Inhibitors of Schistosoma Mansoni Peroxiredoxins | purified TGR, DTNB reduction, TNB absorbance 405 nm | 360,000 compounds, 3% hits | Potency, µM (series often up to 114 µM), actives largely listed as inhibitors | Schistosoma mansoni thioredoxin glutathione reductase (TGR), Q962Y6; note: nearly all actives have a fitted effect of over 60% in size
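Kinetic colorimetric format: TGR-catalysed, NADPH-driven DTNB reduction monitored via TNB absorbance. Enzyme dispensed at 20 nM; compound exposure 15 min at room temperature before reaction start.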
HCMV inh: qHTS Assay for inhibitors of the human cytomegalovirus (HCMV) | AID 1259415, 2018 | activity change, negative = inhibition, % at 57.5 µM | 410,000 compounds, 4.5% hits | HFF cells, HCMV-luciferase reporter, 72 h; stronger effect = lower value; in the data active = activity change below about -60%; inconclusive = no clear call, values can overlap the other calls; inactive = above about -39%
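Human foreskin fibroblasts infected with luciferase-reporter HCMV at MOI 1 PFU/cell, compounds at two doses. Luciferase measured 72 h post infection; normalized to buffer-only basal and Salinomycin (10uM) controls.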
FMDV antiviral: High Throughput Screening for Foot and Mouth Disease Virus Antivirals; Potency, µM (doses to about 57.9 µM), most hits filed as inhibitors; FMDV antiviral cell-based qHTS; AID 1159524, 2015; 410,000 compounds, 1.2% hits; calls by dose curve; tested in HEK293T cells; note: read-out not given here; nearly all actives have a fitted effect of over 45% in size
A number is an active result; . = inactive; ? = inconclusive; / = not tested or not shown; [ ] = remark or other dose. In the library only some 9.3% were active in any assay of this set; here they are far more common. Unless noted, calls come from the whole dose curve; as a rule, active = well fitted curve in the direction sought with a large enough effect; inconclusive = small, poorly fitted or top-dose-only effect, or another doubt; inactive = no such curve, though single readings can be large; an effect the other way counts as inactive or inconclusive.

SMILES | Vaccinia Venus | Vaccinia mCherry | HCV inhibitor | Sm TGR block | HCMV inh | FMDV antiviral
Cc1ccc2c(c1)CCCN2C(=O)c1c(C)noc1C | . | . | . | . | . | .
CN1CCN(c2ncc3nc(-c4cccs4)c(=O)n(-c4ccccc4)c3n2)CC1 | / | / | / | / | / | .
Cc1ccc2cc(CN(C(=O)c3ccco3)c3ccccc3C)c(=O)[nH]c2c1 | . | . | ? | . | . | .
CCOc1ccc2nc(C)cc(Nc3cccc([N+](=O)[O-])c3)c2c1 | ? | 11.2µM | ? | . | -97.0 | .
O=C(NC1CCCCC1)c1ccc(CS(=O)Cc2ccc(Cl)cc2)o1 (stereo unspecified) | / | / | . | 44.7µM | . | .
COc1ccc(NC(=O)CSc2ccc3nc(-c4ccccc4)cn3n2)c(OC)c1 | . | . | / | . | . | .
O=C(C=Cc1ccccn1)c1ccccc1O | . | . | . | / | -80 | ?
CCNC(=O)c1ccc2c(c1)sc1nc(-c3cccc(OC)c3)cn12 | . | . | / | . | / | .
CN(c1cccc(Cl)c1)S(=O)(=O)c1cccc(C(=O)Nc2nc3ccccc3[nH]2)c1 | 11.2µM | ? | ? | . | -99.4 | 12.6µM
COc1ccc(N2CCN(C(=O)c3ccc(C)c(NC(=O)c4ccco4)c3)CC2)cc1 | . | . | . | 1.78µM | . | .
COc1cccc(NC(=O)[C@@H]2CCCN2S(=O)(=O)c2cccc3cccnc23)c1 | . | . | . | . | . | .
COC(=O)c1cc(OC)c(OC)cc1NC(=S)N1CCN(Cc2ccccc2)CC1 | . | . | ? | . | . | /
CN1CCN(c2oc(-c3ccccc3Cl)nc2S(=O)(=O)c2ccccc2)CC1 | . | . | . | . | . | .
COC(=O)c1c(NC(=O)COC(=O)c2ccc(O)cc2)sc2c1CCCCC2 | . | ? | 3.16µM | . | . | .
CCc1ccc(-c2cc(C(=O)N3N=C(C(F)F)CC3(O)C(F)F)c3ccccc3n2)cc1 (stereo unspecified) | / | / | ? | . | -87.2 | .
CS(=O)(=O)c1ccccc1-c1nc(-c2ccc([N+](=O)[O-])cc2)no1 | . | . | . | . | . | .
CCCCCN1C(=O)c2cc(OC)ccc2[C@@]2(C(=O)OCC)Cc3cc(OC)ccc3[C@@H]12 | ? | ? | / | / | -104.9 | 3.16µM
COc1cc(CN2CCN(Cc3ccc4cc(F)ccc4n3)CC2CCO)cc(OC)c1 (stereo unspecified) | . | ? | . | 40µM | . | .
COc1ccccc1C(=O)NC(=O)COC(=O)CN1C(=O)NC2(CCCCC2C)C1=O (stereo unspecified) | . | . | . | . | . | .
CN(C)c1ccc(/C=C/[N+](=O)[O-])cc1 | . | . | . | . | . | .
CCc1nc(N)nc(N)c1-c1ccc(N(C)Cc2ccccc2)c([N+](=O)[O-])c1 | 1µM | ? | ? | / | -97 | 22µM
CSc1ccc(CCNC(=O)CN2C(=O)c3cccnc3Oc3ccc(Cl)cc32)cc1 | . | . | / | . | ? | .
CC(Sc1nc2c(N)ncnc2n1CCOc1ccccc1)C(=O)O (stereo unspecified) | / | / | . | . | . | .
CCOc1ccccc1NC(=O)Cn1c(=O)n(CCC(=O)NCc2ccc3c(c2)OCO3)c(=O)c2ccccc21 | . | . | / | . | . | .
COc1ccc2oc3cc(C)[n+]([O-])c(-c4ccc(C)cc4)c3c2c1 | . | . | ? | . | -92.9 | 25.1µM
SMILES | Vaccinia Venus | Vaccinia mCherry | HCV inhibitor | Sm TGR block | HCMV inh | FMDV antiviral
CCC(C)Sc1cc(-c2nc3ccc(C)cn3c2NCc2ccccc2)ccc1OC (stereo unspecified) | ? | 10µM | 10µM | / | -77 | 16µM
COC(=O)c1ccc(NC(=S)NCCC2=CCCCC2)cc1 | . | . | . | . | . | /
COc1ccc2oc3cc(C)[n+]([O-])c(-c4ccc(Cl)cc4)c3c2c1 | . | . | ? | . | -90.9 | 35.5µM
Oc1c(CN2CCCCC2)ccc2cccnc12 | ? | 8.91µM | 10µM | / | -73.5 | .
COc1ccc(C=NNc2nc3c([nH]2)c(=O)n(C)c(=O)n3C)cc1 | . | . | . | / | . | .
COc1ccc(-c2nc(CN3CCN(c4cc(C)nc(C)c4)CC3)c(C)o2)c2ccccc12 | 11.2µM | ? | ? | . | ? | .
CCCOc1ccc(CNC(=O)Cn2ncn3c(cc4sc(CC)cc43)c2=O)cc1 | . | . | / | . | . | .
O=C(CSc1nc(C2CCCCC2)nc2ccccc12)NCc1ccco1 | ? | ? | ? | / | -102.4 | ?
Cc1cc(C=C2C(=O)c3ccccc3C2=O)c(C)n1-c1ccccc1 | / | / | . | ? | . | 1.1µM
CCCOc1ccc(C(=O)C(c2ccccc2)N2CCOCC2)cc1 (stereo unspecified) | . | / | . | . | . | .
CN(C)c1ccc(CNC(=O)CCn2cccn2)cc1 | . | . | / | . | . | .
COC(=O)/C=C1/S/C(=N/NC(=O)c2ccc(Cl)cc2Cl)NC1=O | . | . | . | 18µM | . | .
COc1ccc(Br)cc1CN(C)CC(=O)Nc1cc(Cl)ccc1Cl | . | . | ? | . | ? | ?
CC(=O)N1c2ccc(S(=O)(=O)NCC3CCC(C(=O)N4CC(C)CC(C)C4)CC3)cc2CC1C (stereo unspecified) | / | / | 14.1µM | . | . | .
N=C(N)CCCOc1ccccc1-c1ccccc1 | . | . | . | . | . | .
O=C(CN1C(=O)NC2(CCCCCC2)C1=O)NCc1ccccc1 | / | / | . | / | . | .
O=C(CSc1nnnn1C1CCCCC1)NCc1ccco1 | . | . | . | 28.2µM | . | .
CCOC(=O)c1c(C)[nH]c(C(=O)OCC(=O)N2c3ccccc3CC2C)c1C (stereo unspecified) | . | ? | 10µM | . | . | ?
Oc1cccc2ccc(/C=C/c3cccs3)nc12 | / | / | ? | . | . | .
CCCNc1nc2c(c(=O)n(C)c(=O)n2C)n1CCc1ccccc1 | / | / | 14µM | . | -65 | 14µM
Cc1cc(O)c(C(c2ccccc2Cl)N2CCCCC2)c(=O)n1Cc1ccco1 (stereo unspecified) | . | . | / | 4.5µM | . | .
Cn1c(=O)c(=O)n(C)c2cc([N+](=O)[O-])c([N+](=O)[O-])cc21 | . | . | ? | 20µM | . | ?
C=CCN1C(=O)c2ccc(C(=O)N3CCN(S(=O)(=O)c4cccc(Cl)c4)CC3)cc2C1=O | . | . | . | . | -76.3 | .
C=CCN(C(=O)CCC(=O)Nc1cc(C)on1)C(C(=O)NC1CCCC1)c1cccnc1 (stereo unspecified) | . | . | . | . | . | .
Cc1cc(Cl)c2ccccc2n1 | . | . | . | . | . | .
CCO[C@@H]1OC(C(=O)NCc2nc3ccccc3[nH]2)=C[C@H](c2csc3ccccc23)[C@H]1CCCO | ? | . | . | . | . | ?
CCNC(=O)COc1ccc(/C=C2\COc3ccccc3C2=O)cc1OC | . | . | ? | 39.8µM | . | 28.2µM
CCc1ccc2[nH]c(=O)c(CN(CCCN3CCOCC3)C(=O)Nc3cccc(Cl)c3)cc2c1 | ? | / | 10µM | . | . | ?
